# Results from PubChem BioAssay AID1159580 (chemical genetic matrix, 2015).
# Hit rate of the full screen: of about 5,500 compounds, about 2,000 (36%) were called active. Roughly 18% stayed inconclusive and do not appear here. The list shows a part of the results. A number with no mark means an inactive call. Rule as the data show it: active = normalized growth mostly below about 0.91 (no sharp cut-off); inconclusive = no clear call, values can overlap the other calls; inactive = mostly above about 0.92.
# Experiment: chemical genetic growth profiling, strain panel (AID 1159580);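 also: tested at 20 µM; growth read once vehicle control cultures reached saturation at 30 °C; 1 = growth at the plate median or of vehicle wells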
# Settings: growth OD
# [1] = S. cerevisiae deletion strains, locus YDL101C, strain DUN1, stronger effect = lower value
# [2] = S. cerevisiae deletion strains, locus YHR030C, strain SLT2, stronger effect = lower value
smiles,measurement,setting,value
CCOC(=O)c1cnc(-c2ccccn2)[nH]c1=O,normalized growth,"S. cerevisiae deletion strains, locus YAR019C, strain CDC15, stronger effect = lower value",0.933
same,normalized growth,"S. cerevisiae deletion strains, locus YBL105C, strain PKC1, stronger effect = lower value",0.955
same,normalized growth,"S. cerevisiae deletion strains, locus YBR135W, strain CKS1, stronger effect = lower value",0.932
same,normalized growth,"S. cerevisiae deletion strains, locus YBR136W, strain MEC1, stronger effect = lower value",0.94
same,normalized growth,"S. cerevisiae deletion strains, locus YBR160W, strain CDC28, stronger effect = lower value",0.934
same,normalized growth,"S. cerevisiae deletion strains, locus YDL017W, strain CDC7, stronger effect = lower value",0.957
same,normalized growth,"S. cerevisiae deletion strains, locus YDL028C, strain MPS1, stronger effect = lower value",0.94
same,normalized growth,[1],0.955
same,normalized growth,"S. cerevisiae deletion strains, locus YDL108W, strain KIN28, stronger effect = lower value",0.943
same,normalized growth,"S. cerevisiae deletion strains, locus YDL132W, strain cdc53, stronger effect = lower value",0.948
same,normalized growth,"S. cerevisiae deletion strains, locus YDL214C, strain PRR2, stronger effect = lower value",0.825
same,normalized growth,"S. cerevisiae deletion strains, locus YDR052C, strain DBF4, stronger effect = lower value",0.952
same,normalized growth,"S. cerevisiae deletion strains, locus YDR054C, strain cdc34, stronger effect = lower value",0.899
same,normalized growth,"S. cerevisiae deletion strains, locus YDR226W, strain ADK1, stronger effect = lower value",0.935
same,normalized growth,"S. cerevisiae deletion strains, locus YDR477W, strain SNF1, stronger effect = lower value",0.85
same,normalized growth,"S. cerevisiae deletion strains, locus YER123W, strain YCK3, stronger effect = lower value",0.453 (active)
same,normalized growth,"S. cerevisiae deletion strains, locus YER133W, strain GLC7, stronger effect = lower value",0.856
same,normalized growth,"S. cerevisiae deletion strains, locus YFL009W, strain cdc4, stronger effect = lower value",0.907
same,normalized growth,"S. cerevisiae deletion strains, locus YFL029C, strain CAK1, stronger effect = lower value",0.932
same,normalized growth,"S. cerevisiae deletion strains, locus YFR003C, strain YPI1, stronger effect = lower value",0.947
same,normalized growth,"S. cerevisiae deletion strains, locus YFR019W, strain FAB1, stronger effect = lower value",0.819
same,normalized growth,"S. cerevisiae deletion strains, locus YFR028C, strain CDC14, stronger effect = lower value",0.937
same,normalized growth,"S. cerevisiae deletion strains, locus YGR040W, strain KSS1, stronger effect = lower value",0.866
same,normalized growth,"S. cerevisiae deletion strains, locus YGR052W, strain FMP48, stronger effect = lower value",0.69
same,normalized growth,"S. cerevisiae deletion strains, locus YGR092W, strain DBF2, stronger effect = lower value",0.638
same,normalized growth,[2],0.734 (active)
same,normalized growth,"S. cerevisiae deletion strains, locus YHR079C, strain IRE1, stronger effect = lower value",0.426 (active)
same,normalized growth,"S. cerevisiae deletion strains, locus YHR082C, strain KSP1, stronger effect = lower value",0.839
same,normalized growth,"S. cerevisiae deletion strains, locus YHR205W, strain SCH9, stronger effect = lower value",0.965
same,normalized growth,"S. cerevisiae deletion strains, locus YIL147C, strain SLN1, stronger effect = lower value",0.935
same,normalized growth,"S. cerevisiae deletion strains, locus YJL095W, strain BCK1, stronger effect = lower value",0.432 (active)
same,normalized growth,"S. cerevisiae deletion strains, locus YJL128C, strain PBS2, stronger effect = lower value",1.01
same,normalized growth,"S. cerevisiae deletion strains, locus YJL157C, strain FAR1, stronger effect = lower value",0.743
same,normalized growth,"S. cerevisiae deletion strains, locus YJR016C, strain ILV3, stronger effect = lower value",0.934
same,normalized growth,"S. cerevisiae deletion strains, locus YJR066W, strain TOR1 (second series), stronger effect = lower value",0.741
same,normalized growth,"S. cerevisiae deletion strains, locus YJR066W, strain TOR1, stronger effect = lower value",0.652
same,normalized growth,"S. cerevisiae deletion strains, locus YKL048C, strain ELM1, stronger effect = lower value",0.927
same,normalized growth,"S. cerevisiae deletion strains, locus YKL067W, strain YNK1, stronger effect = lower value",0.818
same,normalized growth,"S. cerevisiae deletion strains, locus YKL101W, strain HSL1, stronger effect = lower value",0.871
same,normalized growth,"S. cerevisiae deletion strains, locus YKL193C, strain SDS22, stronger effect = lower value",0.917
same,normalized growth,"S. cerevisiae deletion strains, locus YKL203C, strain TOR2, stronger effect = lower value",0.901
same,normalized growth,"S. cerevisiae deletion strains, locus YLR113W, strain HOG1, stronger effect = lower value",0.487 (active)
same,normalized growth,"S. cerevisiae deletion strains, locus YLR133W, strain CKI1, stronger effect = lower value",0.834
same,normalized growth,"S. cerevisiae deletion strains, locus YLR403W, strain SFP1, stronger effect = lower value",0.785
same,normalized growth,"S. cerevisiae deletion strains, locus YML070W, strain DAK1, stronger effect = lower value",0.744
same,normalized growth,"S. cerevisiae deletion strains, locus YMR001C, strain CDC5, stronger effect = lower value",0.934
same,normalized growth,"S. cerevisiae deletion strains, locus YMR205C, strain PFK2 (second series), stronger effect = lower value",0.848
same,normalized growth,"S. cerevisiae deletion strains, locus YMR277W, strain FCP1, stronger effect = lower value",0.922
same,normalized growth,"S. cerevisiae deletion strains, locus YNL006W, strain LST8, stronger effect = lower value",0.966
same,normalized growth,"S. cerevisiae deletion strains, locus YNL020C, strain ARK1, stronger effect = lower value",0.833
same,normalized growth,"S. cerevisiae deletion strains, locus YNL161W, strain CBK1, stronger effect = lower value",0.933
same,normalized growth,"S. cerevisiae deletion strains, locus YNL183C, strain NPR1, stronger effect = lower value",0.603
same,normalized growth,"S. cerevisiae deletion strains, locus YNL207W, strain RIO2, stronger effect = lower value",0.926
same,normalized growth,"S. cerevisiae deletion strains, locus YNL222W, strain SSU72, stronger effect = lower value",0.921
same,normalized growth,"S. cerevisiae deletion strains, locus YNL307C, strain MCK1 (second series), stronger effect = lower value",0.759
same,normalized growth,"S. cerevisiae deletion strains, locus YOL078W, strain AVO1, stronger effect = lower value",0.92
same,normalized growth,"S. cerevisiae deletion strains, locus YOL136C, strain PFK27, stronger effect = lower value",0.752
same,normalized growth,"S. cerevisiae deletion strains, locus YOR061W, strain CKA2, stronger effect = lower value",0.835
same,normalized growth,"S. cerevisiae deletion strains, locus YOR119C, strain RIO1, stronger effect = lower value",0.863
same,normalized growth,"S. cerevisiae deletion strains, locus YOR231W, strain MKK1, stronger effect = lower value",0.413 (active)
same,normalized growth,"S. cerevisiae deletion strains, locus YOR329C, strain SCD5, stronger effect = lower value",0.948
same,normalized growth,"S. cerevisiae deletion strains, locus YPL031C, strain PHO85, stronger effect = lower value",0.82
same,normalized growth,"S. cerevisiae deletion strains, locus YPL153C, strain RAD53, stronger effect = lower value",0.759
same,normalized growth,"S. cerevisiae deletion strains, locus YPL204W, strain HRR25, stronger effect = lower value",0.773
same,normalized growth,"S. cerevisiae deletion strains, locus YPL209C, strain IPL1, stronger effect = lower value",0.946
same,normalized growth,"S. cerevisiae deletion strains, locus YPL256C, strain CLN2, stronger effect = lower value",0.464 (active)
same,normalized growth,"S. cerevisiae deletion strains, locus YPR025C, strain CCL1, stronger effect = lower value",0.953
same,normalized growth,"S. cerevisiae deletion strains, locus YPR106W, strain ISR1, stronger effect = lower value",0.944
same,normalized growth,"S. cerevisiae deletion strains, locus YPR111W, strain DBF20, stronger effect = lower value",0.939
same,normalized growth,"S. cerevisiae deletion strains, strain NNK1, stronger effect = lower value",0.932
same,normalized growth,"S. cerevisiae deletion strains, strain TSCII, stronger effect = lower value",0.916
CCOC(=O)c1c[nH]c2c(F)cccc2c1=O,normalized growth,"S. cerevisiae deletion strains, locus YBR229C, strain ROT2, stronger effect = lower value",1
same,normalized growth,"S. cerevisiae deletion strains, locus YCL061C, strain MRC1, stronger effect = lower value",0.985
same,normalized growth,[1],0.963
same,normalized growth,"S. cerevisiae deletion strains, locus YDR150W, strain NUM1, stronger effect = lower value",0.963
same,normalized growth,"S. cerevisiae deletion strains, locus YEL061C, strain CIN8, stronger effect = lower value",1.04
same,normalized growth,"S. cerevisiae deletion strains, locus YGR078C, strain PAC10, stronger effect = lower value",0.982
same,normalized growth,[2],1.03
same,normalized growth,"S. cerevisiae deletion strains, locus YHR087W, strain rtc3, stronger effect = lower value",1.02
same,normalized growth,"S. cerevisiae deletion strains, locus YJL187C, strain SWE1, stronger effect = lower value",1.01
same,normalized growth,"S. cerevisiae deletion strains, locus YJR043C, strain POL32, stronger effect = lower value",0.988
same,normalized growth,"S. cerevisiae deletion strains, locus YJR075W, strain HOC1, stronger effect = lower value",0.973
same,normalized growth,"S. cerevisiae deletion strains, locus YKL190W, strain CNB1, stronger effect = lower value",0.993
same,normalized growth,"S. cerevisiae deletion strains, locus YLR039C, strain RIC1, stronger effect = lower value",1.06
same,normalized growth,"S. cerevisiae deletion strains, locus YLR058C, strain SHM2 (second series), stronger effect = lower value",1.01
same,normalized growth,"S. cerevisiae deletion strains, locus YLR085C, strain ARP6, stronger effect = lower value",1.03
same,normalized growth,"S. cerevisiae deletion strains, locus YLR262C, strain YPT6, stronger effect = lower value",1.04
same,normalized growth,"S. cerevisiae deletion strains, locus YML094W, strain GIM5, stronger effect = lower value",1.02
same,normalized growth,"S. cerevisiae deletion strains, locus YMR219W, strain ESC1, stronger effect = lower value",0.997
same,normalized growth,"S. cerevisiae deletion strains, locus YMR263W, strain SAP30, stronger effect = lower value",1.01
same,normalized growth,"S. cerevisiae deletion strains, locus YNL153C, strain GIM3, stronger effect = lower value",0.973
same,normalized growth,"S. cerevisiae deletion strains, locus YNL298W, strain CLA4 (second series), stronger effect = lower value",0.981
same,normalized growth,"S. cerevisiae deletion strains, locus YNL322C, strain KRE1, stronger effect = lower value",0.996
same,normalized growth,"S. cerevisiae deletion strains, locus YNR030W, strain Alg12, stronger effect = lower value",0.978
same,normalized growth,"S. cerevisiae deletion strains, locus YPL055C, strain LGE1, stronger effect = lower value",1.02
same,normalized growth,"S. cerevisiae deletion strains, locus YPL241C, strain CIN2, stronger effect = lower value",0.962
same,normalized growth,"S. cerevisiae deletion strains, locus YPR135W, strain CTF4, stronger effect = lower value",0.985
same,normalized growth,"S. cerevisiae strains, strain wild type, stronger effect = lower value",0.989
